This is one part of a sample in which the strongest signals are shown more often than they occur.
Legend:
Assay in all cases: glycan array binding signal (z-score within array); higher = stronger binding
Details in all cases: glycan notation: IUPAC condensed, linker removed
Fuc(a1-2)Gal = target: Fuc(a1-2)Gal
In short: (§1)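 Arrays were curated from the Consortium for Functional Glycomics database, 3228 in total, and kept only where the protein sequence was available. Binding is expressed as a within-array Z-score. This score was averaged across arrays of the same protein sequence at different concentrations or buffers and across linkers, and negative values can be read as non-binding.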

Fuc(a1-2)Gal(b1-3)GalNAc = target: Fuc(a1-2)Gal(b1-3)GalNAc
In short: as §1

[1] = target: Fuc(a1-2)Gal(b1-4)GlcNAc(b1-2)Man(a1-3)[Fuc(a1-2)Gal(b1-4)GlcNAc(b1-2)Man(a1-6)]Man(b1-4)GlcNAc(b1-4)[Fuc(a1-6)]GlcNAc
In short: as §1

Fuc(a1-2)[Gal(a1-3)]Gal = target: Fuc(a1-2)[Gal(a1-3)]Gal
In short: as §1

[2] = target: Fuc(a1-2)[Gal(a1-3)]Gal(b1-3)GlcNAc(b1-2)Man(a1-3)[Fuc(a1-2)[Gal(a1-3)]Gal(b1-3)GlcNAc(b1-2)Man(a1-6)]Man(b1-4)GlcNAc(b1-4)GlcNAc
In short: as §1

[3] = target: Fuc(a1-2)[GalNAc(a1-4)]Gal(b1-4)GlcNAc
In short: as §1

Gal(b1-3)Gal = target: Gal(b1-3)Gal
In short: as §1

Gal(b1-3)Gal(b1-4)GlcNAc = target: Gal(b1-3)Gal(b1-4)GlcNAc
In short: as §1

Gal(b1-3)GalNAc = target: Gal(b1-3)GalNAc
In short: as §1

Gal(b1-3)GalNAc(b1-3)Gal = target: Gal(b1-3)GalNAc(b1-3)Gal
In short: as §1

[4] = target: Gal(b1-3)GalNAc(b1-4)Gal(b1-4)Glc
In short: as §1

[5] = target: Gal(b1-3)GalNAc(b1-4)[Neu5Ac(a2-3)]Gal(b1-4)Glc
In short: as §1

[6] = target: Gal(b1-3)GlcNAc(b1-2)Man(a1-3)[GlcNAc(b1-4)][Gal(b1-3)GlcNAc(b1-2)Man(a1-6)]Man(b1-4)GlcNAc(b1-4)GlcNAc
In short: as §1

[7] = target: Gal(b1-3)[Neu5Ac(a2-6)]GalNAc
In short: as §1

[8] = target: Gal(b1-3)[Neu5Ac(a2-6)]GlcNAc(b1-4)Gal(b1-4)Glc
In short: as §1

[9] = target: Gal(b1-4)GalNAc(a1-3)[Fuc(a1-2)]Gal(b1-4)GlcNAc
In short: as §1

Gal(b1-4)Glc6S = target: Gal(b1-4)Glc6S
In short: as §1

[10] = target: Gal(b1-4)GlcNAc(b1-2)Man(a1-6)[Man(a1-3)]Man(b1-4)GlcNAc(b1-4)GlcNAc
In short: as §1

[11] = target: Gal(b1-4)GlcNAc(b1-3)Gal(b1-3)GlcNAc
In short: as §1

[12] = target: Gal(b1-4)GlcNAc(b1-3)Gal(b1-4)Glc
In short: as §1

[13] = target: Gal(b1-4)GlcNAc(b1-3)Gal(b1-4)GlcNAc(b1-2)[Gal(b1-4)GlcNAc(b1-3)Gal(b1-4)GlcNAc(b1-6)]Man(a1-6)[Gal(b1-4)GlcNAc(b1-3)Gal(b1-4)GlcNAc(b1-2)Man(a1-3)]Man(b1-4)GlcNAc(b1-4)[Fuc(a1-6)]GlcNAc
In short: as §1

[14] = target: Gal(b1-4)GlcNAc(b1-3)Gal(b1-4)GlcNAc(b1-3)Gal(b1-4)GlcNAc(b1-2)[Gal(b1-4)GlcNAc(b1-3)Gal(b1-4)GlcNAc(b1-3)Gal(b1-4)GlcNAc(b1-6)]Man(a1-6)[Gal(b1-4)GlcNAc(b1-3)Gal(b1-4)GlcNAc(b1-3)Gal(b1-4)GlcNAc(b1-2)Man(a1-3)]Man(b1-4)GlcNAc(b1-4)[Fuc(a1-6)]GlcNAc
In short: as §1

[15] = target: Gal(b1-4)GlcNAc(b1-6)Gal(b1-4)GlcNAc
In short: as §1

[16] = target: Gal(b1-4)GlcNAc(b1-6)[Gal(b1-3)]GalNAc
In short: as §1

Gal(b1-6)Gal = target: Gal(b1-6)Gal
In short: as §1

Gal3S(b1-4)GlcNAc = target: Gal3S(b1-4)GlcNAc
In short: as §1

[17] = target: Gal3S(b1-4)[Fuc(a1-3)]GlcNAc6S
In short: as §1

Gal6P(b1-4)GlcNAc = target: Gal6P(b1-4)GlcNAc
In short: as §1

Gal6S(b1-3)GlcNAc6S = target: Gal6S(b1-3)GlcNAc6S
In short: as §1

[18] = target: GalNAc(a1-3)GalNAc(b1-3)Gal(a1-4)Gal(b1-4)GlcNAc
In short: as §1

[19] = target: GlcA3S(b1-3)Gal(b1-4)GlcNAc(b1-2)Man
In short: as §1

[20] = target: GlcNAc(b1-3)Gal(b1-4)GlcNAc(b1-6)[Gal(b1-3)]GalNAc
In short: as §1

Man(a1-2)Man(a1-3)Man = target: Man(a1-2)Man(a1-3)Man
In short: as §1

[21] = target: Man(a1-3)[Man(a1-6)]Man(b1-4)GlcNAc(b1-4)[Fuc(a1-6)]GlcNAc
In short: as §1

Man(b1-4)GlcNAc = target: Man(b1-4)GlcNAc
In short: as §1

[22] = target: Neu5Ac(a2-3)Gal(b1-3)GlcNAc(b1-2)Man(a1-3)[Neu5Ac(a2-3)Gal(b1-3)GlcNAc(b1-2)Man(a1-6)]Man(b1-4)GlcNAc(b1-4)GlcNAc
In short: as §1

[23] = target: Neu5Ac(a2-3)Gal(b1-3)GlcNAc(b1-6)GalNAc
In short: as §1

[24] = target: Neu5Ac(a2-3)Gal(b1-4)GlcNAc(b1-3)Gal
In short: as §1

[25] = target: Neu5Ac(a2-3)Gal(b1-4)GlcNAc(b1-3)Gal(b1-4)GlcNAc(b1-2)Man(a1-3)[Neu5Ac(a2-3)Gal(b1-4)GlcNAc(b1-3)Gal(b1-4)GlcNAc(b1-2)Man(a1-6)]Man(b1-4)GlcNAc(b1-4)GlcNAc
In short: as §1

[26] = target: Neu5Ac(a2-3)Gal(b1-4)GlcNAc(b1-6)[Gal(b1-3)]GalNAc
In short: as §1

[27] = target: Neu5Ac(a2-3)Gal(b1-4)[Fuc(a1-3)]GlcNAc(b1-2)Man
In short: as §1

[28] = target: Neu5Ac(a2-3)Gal(b1-4)[Fuc(a1-3)]GlcNAc(b1-3)Gal(b1-4)GlcNAc
In short: as §1

[29] = target: Neu5Ac(a2-3)[Neu5Ac(a2-6)]GalNAc
In short: as §1

[30] = target: Neu5Ac(a2-6)Gal(b1-4)GlcNAc(b1-2)Man(a1-3)[GlcNAc(b1-4)][Neu5Ac(a2-6)Gal(b1-4)GlcNAc(b1-2)Man(a1-6)]Man(b1-4)GlcNAc(b1-4)GlcNAc
In short: as §1

[31] = target: Neu5Ac(a2-6)Gal(b1-4)GlcNAc(b1-2)Man(a1-6)[Gal(b1-4)GlcNAc(b1-2)Man(a1-3)]Man(b1-4)GlcNAc(b1-4)GlcNAc
In short: as §1

[32] = target: Neu5Ac(a2-6)Gal(b1-4)GlcNAc(b1-3)Gal(b1-4)GlcNAc(b1-3)Gal(b1-4)GlcNAc
In short: as §1

[33] = target: Neu5Ac(a2-6)Gal(b1-4)GlcNAc(b1-3)Gal(b1-4)[Fuc(a1-3)]GlcNAc(b1-3)Gal(b1-4)[Fuc(a1-3)]GlcNAc
In short: as §1

[34] = target: Neu5Ac(a2-6)Gal(b1-4)GlcNAc6S
In short: as §1

[35] = target: Neu5Ac(b2-6)Gal(b1-4)GlcNAc
In short: as §1

[36] = target: Neu5Gc(a2-8)Neu5Gc(a2-6)Gal(b1-4)GlcNAc
In short: as §1

B1: Epa1 (Candida glabrata) (protein)
chain: MGSSHHHHHHSSGLVPRGSHMTSSNDISLASKDPTTFPLGCSPDITTPKKGLSMELYSYDFRKKGSYPCWDAAYLDPNYPRTGYKSHRLLAKVDGVTGNINFYYHATKGCTPQLGHLPASYNYPKPLTMTNFTMLLYGYFRPKVTGFHTFTISADDLLFVNFGAGNAFDCCRRDSSADHFGNYQAYAIWGSKTAKDELTVHLDAGVYYPIRLFYNNREYDGALSFTFKTESNENTVSDFSEYFFSLDDTEEGCPGLISYD
In the case of B1, the “glycan array binding signal (z-score)” value (Fuc(a1-2)Gal) is reported as -0.506, the “glycan array binding signal (z-score)” value (Fuc(a1-2)Gal(b1-3)GalNAc) is reported as -0.25 and the “glycan array binding signal (z-score)” value [1] is reported as -0.2. The “glycan array binding signal (z-score)” value (Fuc(a1-2)[Gal(a1-3)]Gal) was -0.213, the “glycan array binding signal (z-score)” value [2] was -0.325 and the “glycan array binding signal (z-score)” value [3] was -0.299. For the same binder, the “glycan array binding signal (z-score)” value (Gal(b1-3)Gal) was 3.63, the “glycan array binding signal (z-score)” value (Gal(b1-3)Gal(b1-4)GlcNAc) was 8.5 and the “glycan array binding signal (z-score)” value (Gal(b1-3)GalNAc) was 3.51. The “glycan array binding signal (z-score)” value (Gal(b1-3)GalNAc(b1-3)Gal) was 6.23, the “glycan array binding signal (z-score)” value [4] was 9.89 and the “glycan array binding signal (z-score)” value [5] was 4.04. The “glycan array binding signal (z-score)” value [6] was 0.171, the “glycan array binding signal (z-score)” value [7] was 4.22 and the “glycan array binding signal (z-score)” value [8] was -0.213. For the same binder, the “glycan array binding signal (z-score)” value [9] was -0.197, the “glycan array binding signal (z-score)” value (Gal(b1-4)Glc6S) was 0.304 and the “glycan array binding signal (z-score)” value [10] was -0.169. The “glycan array binding signal (z-score)” value [11] was -0.155, the “glycan array binding signal (z-score)” value [12] was 0.551 and the “glycan array binding signal (z-score)” value [13] was 3.08. For the same binder, the “glycan array binding signal (z-score)” value [14] was 3.06, the “glycan array binding signal (z-score)” value [15] was 3.12 and the “glycan array binding signal (z-score)” value [16] was 4.02. For the same binder, the “glycan array binding signal (z-score)” value (Gal(b1-6)Gal) was 0.429, the “glycan array binding signal (z-score)” value (Gal3S(b1-4)GlcNAc) was -0.442 and the “glycan array binding signal (z-score)” value [17] was -0.394. The “glycan array binding signal (z-score)” value (Gal6P(b1-4)GlcNAc) was -0.272, the “glycan array binding signal (z-score)” value (Gal6S(b1-3)GlcNAc6S) was -0.014 and the “glycan array binding signal (z-score)” value [18] was -0.312. For the same binder, the “glycan array binding signal (z-score)” value [19] was -0.3, the “glycan array binding signal (z-score)” value [20] was 1.03 and the “glycan array binding signal (z-score)” value (Man(a1-2)Man(a1-3)Man) was -0.318. The “glycan array binding signal (z-score)” value [21] was -0.271, the “glycan array binding signal (z-score)” value (Man(b1-4)GlcNAc) was -0.281 and the “glycan array binding signal (z-score)” value [22] was -0.325. The “glycan array binding signal (z-score)” value [23] was -0.293, the “glycan array binding signal (z-score)” value [24] was -0.288 and the “glycan array binding signal (z-score)” value [25] was -0.257. The “glycan array binding signal (z-score)” value [26] was 1.45, the “glycan array binding signal (z-score)” value [27] was -0.346 and the “glycan array binding signal (z-score)” value [28] was -0.214. The “glycan array binding signal (z-score)” value [29] was -0.328, the “glycan array binding signal (z-score)” value [30] was -0.32 and the “glycan array binding signal (z-score)” value [31] was -0.14. For the same binder, the “glycan array binding signal (z-score)” value [32] was -0.267, the “glycan array binding signal (z-score)” value [33] was -0.272 and the “glycan array binding signal (z-score)” value [34] was -0.335. For the same binder, the “glycan array binding signal (z-score)” value [35] was -0.248 and the “glycan array binding signal (z-score)” value [36] was -0.309.

Source: the supplement of paper PMC8728848
